Reference: PubChem BioAssay AID1159580 (chemical genetic matrix, 2015)
In all, about 5,500 compounds went through this assay and about 2,000 (36%) were called active. About 18% were inconclusive and are not listed. This is one part of the list. Unmarked numbers belong to inactive results. Rule as the data show it: active = normalized growth mostly below about 0.91 (no sharp cut-off); inconclusive = no clear call, values can overlap the other calls; inactive = mostly above about 0.92.

Test: chemical genetic growth profiling, strain panel (AID 1159580);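 also: tested at 20 µM; growth read once vehicle control cultures reached saturation at 30 °C; 1 = growth at the plate median or of vehicle wells; lower values mean less growth of the strain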
Details: growth OD
[1] = S. cerevisiae deletion strains, locus YAL013W, strain DEP1, hits give low values
[2] = S. cerevisiae deletion strains, locus YBR229C, strain ROT2, hits give low values
[3] = S. cerevisiae deletion strains, locus YCL061C, strain MRC1, hits give low values
[4] = S. cerevisiae deletion strains, locus YDL101C, strain DUN1, hits give low values
[5] = S. cerevisiae deletion strains, locus YDR150W, strain NUM1, hits give low values
[6] = S. cerevisiae deletion strains, locus YEL061C, strain CIN8, hits give low values
[7] = S. cerevisiae deletion strains, locus YGR078C, strain PAC10, hits give low values
[8] = S. cerevisiae deletion strains, locus YHR030C, strain SLT2, hits give low values
[9] = S. cerevisiae deletion strains, locus YHR087W, strain rtc3, hits give low values
[10] = S. cerevisiae deletion strains, locus YJL187C, strain SWE1, hits give low values
[11] = S. cerevisiae deletion strains, locus YJR043C, strain POL32, hits give low values
[12] = S. cerevisiae deletion strains, locus YJR075W, strain HOC1, hits give low values
[13] = S. cerevisiae deletion strains, locus YLR039C, strain RIC1, hits give low values
[14] = S. cerevisiae deletion strains, locus YLR058C, strain SHM2 (second series), hits give low values
[15] = S. cerevisiae deletion strains, locus YLR085C, strain ARP6, hits give low values
[16] = S. cerevisiae deletion strains, locus YLR262C, strain YPT6, hits give low values
[17] = S. cerevisiae deletion strains, locus YML094W, strain GIM5, hits give low values
[18] = S. cerevisiae deletion strains, locus YMR219W, strain ESC1, hits give low values
[19] = S. cerevisiae deletion strains, locus YMR263W, strain SAP30, hits give low values
[20] = S. cerevisiae deletion strains, locus YNL153C, strain GIM3, hits give low values
[21] = S. cerevisiae deletion strains, locus YNL298W, strain CLA4 (second series), hits give low values
[22] = S. cerevisiae deletion strains, locus YNL322C, strain KRE1, hits give low values
[23] = S. cerevisiae deletion strains, locus YNR030W, strain Alg12, hits give low values
[24] = S. cerevisiae deletion strains, locus YPL055C, strain LGE1, hits give low values
[25] = S. cerevisiae deletion strains, locus YPL241C, strain CIN2, hits give low values
[26] = S. cerevisiae deletion strains, locus YPR135W, strain CTF4, hits give low values
[27] = S. cerevisiae deletion strains, locus YKL190W, strain CNB1, hits give low values
[28] = S. cerevisiae deletion strains, locus YOL006C, strain TOP1, hits give low values
[29] = S. cerevisiae strains, strain wild type, hits give low values

COc1ccc([N+](=O)[O-])c(OC)c1C(N)=O
normalized growth [1]: 1.02
normalized growth [2]: 1.03
normalized growth [3]: 1.06
normalized growth [4]: 1.06
normalized growth [5]: 1.04
normalized growth [6]: 0.995
normalized growth [7]: 1.04
normalized growth [8]: 1.11
normalized growth [9]: 0.964
normalized growth [10]: 1.02
normalized growth [11]: 1.06
normalized growth [12]: 1.02
normalized growth [13]: 1.03
normalized growth [14]: 0.997
normalized growth [15]: 1.03
normalized growth [16]: 0.989
normalized growth [17]: 0.98
normalized growth [18]: 1.02
normalized growth [19]: 1.02
normalized growth [20]: 1.04
normalized growth [21]: 1.02
normalized growth [22]: 1.01
normalized growth [23]: 1.03
normalized growth [24]: 1.01
normalized growth [25]: 1.02
normalized growth [26]: 1.12

COc1cc([N+](=O)[O-])c(OC)cc1SCC(=O)NNC(=O)c1cc(OC)c(OC)c(OC)c1
normalized growth [1]: 0.982
normalized growth [2]: 1.01
normalized growth [3]: 0.981
normalized growth [4]: 0.968
normalized growth (S. cerevisiae deletion strains, locus YDL134C, strain PPH21, hits give low values): 0.991
normalized growth [5]: 0.942
normalized growth [6]: 0.941
normalized growth [7]: 0.978
normalized growth (S. cerevisiae deletion strains, locus YGR229C, strain SMI1, hits give low values): 1.01
normalized growth [8]: 0.963
normalized growth [9]: 1.03
normalized growth [10]: 1.01
normalized growth [11]: 0.983
normalized growth [12]: 1.01
normalized growth [27]: 0.999
normalized growth [13]: 0.974
normalized growth [14]: 0.999
normalized growth [15]: 0.946
normalized growth [16]: 1.04
normalized growth [17]: 1.01
normalized growth [18]: 1.01
normalized growth [19]: 0.987
normalized growth [20]: 0.988
normalized growth [21]: 0.937
normalized growth [22]: 0.98
normalized growth [23]: 0.999
normalized growth [28]: 0.931
normalized growth [24]: 1.01
normalized growth [25]: 0.939
normalized growth [26]: 0.904
normalized growth [29]: 1.02

COC(=O)Cc1cc(OC)c(OC)cc1[N+](=O)[O-]
normalized growth [1]: 1.01
normalized growth [2]: 0.998
normalized growth [3]: 1.02
normalized growth [4]: 1.01
normalized growth [5]: 1.01
normalized growth [6]: 0.953
normalized growth [7]: 1.03
normalized growth [8]: 1.07
normalized growth [9]: 1.1 [resistant] (active)
normalized growth [10]: 0.983
normalized growth [11]: 1
normalized growth [12]: 0.997
normalized growth [27]: 0.978
normalized growth [13]: 1.16
normalized growth [14]: 0.991
normalized growth [15]: 0.982
normalized growth [16]: 1.15
normalized growth [17]: 0.997
normalized growth [18]: 1
normalized growth [19]: 1
normalized growth [20]: 1.01
normalized growth [21]: 0.977
normalized growth [22]: 1.01
normalized growth [23]: 0.985
normalized growth [28]: 0.977
normalized growth [24]: 0.974
normalized growth [25]: 1.01
normalized growth [26]: 1.03
normalized growth [29]: 0.972
